# Measured values reported in PMC7862700, “An all-to-all approach to the identification of sequence-specific readers for epigenetic DNA modifications on cytosine”.
# Legend:
# Test in all cases: DAPPL (digital affinity profiling via proximity ligation, sequencing); 10 mM Tris-HCl pH 7.5, 50 mM NaCl, 1 mM DTT, 4% glycerol, room temperature, 30 min; GST-TFs on glutathione beads, 16-mer random dsDNA library, 0.1% formaldehyde crosslink after washing; high values mean tight binding
# [1] = target: T1, FEV (Homo sapiens, UniProt Q99581 1-238); conditions: protein: recombinant; tags: N-terminal GST; dsDNA, one strand shown
# T1 sequence: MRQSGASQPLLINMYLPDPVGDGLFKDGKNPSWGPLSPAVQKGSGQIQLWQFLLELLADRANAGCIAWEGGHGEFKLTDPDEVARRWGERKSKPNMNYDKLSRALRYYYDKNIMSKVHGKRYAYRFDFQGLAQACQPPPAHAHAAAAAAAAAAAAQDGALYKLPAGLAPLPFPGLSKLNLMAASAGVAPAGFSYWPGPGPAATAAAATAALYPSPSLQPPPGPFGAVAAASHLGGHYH
# How it was run: (§1)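 Sequencing on an Illumina NextSeq500 followed washing, crosslinking with 0.1% formaldehyde, proximity ligation (BsaI/T4 ligase, 1 h, 37 °C) and PCR amplification of pools that had been incubated for 30 min at room temperature with 200 nmole of a random double-stranded 16-mer DNA library in Tris/NaCl/DTT/glycerol buffer. Each pool held DNA-barcoded human transcription factors, expressed in yeast as GST fusions and captured on glutathione beads, plus a tag-only sample. Binding signal is a hexamer's read frequency for a factor divided by its frequency in the tag-only sample.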
# [2] = target: ETV5 (Homo sapiens, UniProt P41161 1-510); conditions: protein: recombinant; tags: N-terminal GST; dsDNA, one strand shown
# Chain of ETV5 (P41161 whole entry): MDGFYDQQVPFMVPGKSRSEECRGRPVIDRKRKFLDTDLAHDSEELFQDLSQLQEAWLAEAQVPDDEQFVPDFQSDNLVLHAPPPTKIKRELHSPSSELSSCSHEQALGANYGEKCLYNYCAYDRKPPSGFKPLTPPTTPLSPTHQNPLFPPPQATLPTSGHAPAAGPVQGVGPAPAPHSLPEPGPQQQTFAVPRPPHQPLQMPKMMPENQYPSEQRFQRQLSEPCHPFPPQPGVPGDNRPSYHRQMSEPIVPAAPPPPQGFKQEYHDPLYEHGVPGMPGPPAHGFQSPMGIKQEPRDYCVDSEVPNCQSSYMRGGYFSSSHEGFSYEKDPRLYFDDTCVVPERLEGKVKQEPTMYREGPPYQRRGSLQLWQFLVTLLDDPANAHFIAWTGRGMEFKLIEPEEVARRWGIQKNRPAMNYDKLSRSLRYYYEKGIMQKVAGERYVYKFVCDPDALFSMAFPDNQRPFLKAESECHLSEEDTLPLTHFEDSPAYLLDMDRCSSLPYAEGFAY
# How it was run: as §1
# [3] = target: HSF1 (Homo sapiens, UniProt Q00613 1-529); conditions: protein: recombinant; tags: N-terminal GST; chain copies: 3; dsDNA, one strand shown
# Chain of HSF1 (Q00613 whole entry): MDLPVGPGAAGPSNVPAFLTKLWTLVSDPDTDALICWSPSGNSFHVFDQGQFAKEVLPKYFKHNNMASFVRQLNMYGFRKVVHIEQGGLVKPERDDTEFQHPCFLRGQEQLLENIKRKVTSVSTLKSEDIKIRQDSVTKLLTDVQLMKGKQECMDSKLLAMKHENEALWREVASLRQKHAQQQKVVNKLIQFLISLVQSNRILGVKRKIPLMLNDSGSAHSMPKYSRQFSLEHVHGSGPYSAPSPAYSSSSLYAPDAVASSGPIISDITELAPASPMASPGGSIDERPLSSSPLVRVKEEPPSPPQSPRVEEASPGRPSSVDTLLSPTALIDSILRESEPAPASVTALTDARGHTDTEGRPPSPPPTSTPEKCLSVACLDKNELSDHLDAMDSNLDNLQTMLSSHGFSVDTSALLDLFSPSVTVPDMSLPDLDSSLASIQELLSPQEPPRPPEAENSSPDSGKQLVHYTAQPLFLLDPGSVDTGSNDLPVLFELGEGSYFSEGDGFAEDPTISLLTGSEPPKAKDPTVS
# How it was run: as §1
# [4] = target: T2, SPIC (Homo sapiens, UniProt Q8N5J4 1-248); conditions: protein: recombinant; tags: N-terminal GST; dsDNA, one strand shown
# T2 sequence: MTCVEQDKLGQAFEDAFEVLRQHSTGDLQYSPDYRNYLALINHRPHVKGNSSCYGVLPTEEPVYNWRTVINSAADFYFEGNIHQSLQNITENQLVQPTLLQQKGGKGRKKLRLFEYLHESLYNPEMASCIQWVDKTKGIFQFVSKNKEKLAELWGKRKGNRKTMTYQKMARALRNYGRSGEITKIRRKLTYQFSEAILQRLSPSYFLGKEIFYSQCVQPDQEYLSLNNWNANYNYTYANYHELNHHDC
# How it was run: as §1
# [5] = target: ELF4 (Homo sapiens, UniProt Q99607 1-663); conditions: protein: recombinant; tags: N-terminal GST; dsDNA, one strand shown
# Chain of ELF4 (Q99607 whole entry): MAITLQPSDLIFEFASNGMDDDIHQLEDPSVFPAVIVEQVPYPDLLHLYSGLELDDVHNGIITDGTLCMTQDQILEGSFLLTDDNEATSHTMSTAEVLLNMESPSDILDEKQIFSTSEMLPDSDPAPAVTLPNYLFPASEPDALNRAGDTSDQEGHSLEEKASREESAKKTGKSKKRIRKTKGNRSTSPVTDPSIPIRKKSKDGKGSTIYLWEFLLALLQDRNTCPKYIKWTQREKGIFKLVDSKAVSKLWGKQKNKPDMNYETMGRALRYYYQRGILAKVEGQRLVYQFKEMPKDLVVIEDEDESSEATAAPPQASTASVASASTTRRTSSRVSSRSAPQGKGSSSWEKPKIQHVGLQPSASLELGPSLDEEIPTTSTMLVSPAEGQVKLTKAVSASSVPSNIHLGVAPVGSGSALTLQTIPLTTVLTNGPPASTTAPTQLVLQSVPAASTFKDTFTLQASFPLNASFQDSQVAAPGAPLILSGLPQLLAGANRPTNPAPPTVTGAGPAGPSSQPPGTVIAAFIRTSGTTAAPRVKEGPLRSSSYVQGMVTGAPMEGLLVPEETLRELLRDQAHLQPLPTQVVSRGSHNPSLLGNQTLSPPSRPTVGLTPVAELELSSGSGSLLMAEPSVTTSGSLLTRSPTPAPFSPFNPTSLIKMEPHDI
# How it was run: as §1
# [6] = target: T3, ELK4 (Homo sapiens, UniProt P28324-2 1-405); conditions: protein: recombinant; tags: N-terminal GST; dsDNA, one strand shown
# T3 sequence: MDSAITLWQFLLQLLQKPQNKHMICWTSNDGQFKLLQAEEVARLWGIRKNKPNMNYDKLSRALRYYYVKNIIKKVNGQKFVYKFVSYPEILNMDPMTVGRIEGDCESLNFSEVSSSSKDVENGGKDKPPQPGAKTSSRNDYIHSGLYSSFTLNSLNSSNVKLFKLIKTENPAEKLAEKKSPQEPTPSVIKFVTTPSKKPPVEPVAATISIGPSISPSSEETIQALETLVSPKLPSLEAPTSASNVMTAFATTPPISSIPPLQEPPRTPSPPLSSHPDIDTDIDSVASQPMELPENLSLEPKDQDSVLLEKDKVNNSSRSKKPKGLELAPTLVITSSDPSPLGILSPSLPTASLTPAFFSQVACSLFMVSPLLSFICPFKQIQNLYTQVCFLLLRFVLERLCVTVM
# How it was run: as §1
# [7] = target: T4, ETV2 (Homo sapiens, UniProt O00321 1-342); conditions: protein: recombinant; tags: N-terminal GST; dsDNA, one strand shown
# T4 sequence: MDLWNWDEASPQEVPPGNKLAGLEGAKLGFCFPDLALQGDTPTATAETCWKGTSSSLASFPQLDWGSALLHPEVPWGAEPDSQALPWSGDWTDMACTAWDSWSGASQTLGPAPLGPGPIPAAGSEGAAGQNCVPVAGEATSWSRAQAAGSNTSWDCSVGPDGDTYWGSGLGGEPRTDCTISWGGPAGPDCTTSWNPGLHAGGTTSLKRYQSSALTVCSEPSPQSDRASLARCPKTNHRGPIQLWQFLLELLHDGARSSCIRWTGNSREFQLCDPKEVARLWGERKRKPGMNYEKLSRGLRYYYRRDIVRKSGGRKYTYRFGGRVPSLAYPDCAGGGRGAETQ
# How it was run: as §1
# [8] = target: T5, ELF3 (Homo sapiens, UniProt P78545 1-371); conditions: protein: recombinant; tags: N-terminal GST; dsDNA, one strand shown
# T5 sequence: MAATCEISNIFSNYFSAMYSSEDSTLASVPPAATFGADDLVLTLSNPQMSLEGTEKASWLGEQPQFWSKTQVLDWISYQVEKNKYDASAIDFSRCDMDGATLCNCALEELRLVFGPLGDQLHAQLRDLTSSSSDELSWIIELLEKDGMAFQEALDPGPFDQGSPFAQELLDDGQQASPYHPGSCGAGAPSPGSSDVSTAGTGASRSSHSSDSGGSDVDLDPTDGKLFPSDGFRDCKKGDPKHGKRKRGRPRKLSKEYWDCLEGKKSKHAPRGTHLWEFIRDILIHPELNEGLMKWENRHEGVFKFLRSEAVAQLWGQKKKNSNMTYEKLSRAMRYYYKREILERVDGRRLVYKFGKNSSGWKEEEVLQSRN
# How it was run: as §1
# [9] = target: CRX (Homo sapiens, UniProt O43186 1-299); conditions: protein: recombinant; tags: N-terminal GST; dsDNA, one strand shown
# Chain of CRX (O43186 whole entry): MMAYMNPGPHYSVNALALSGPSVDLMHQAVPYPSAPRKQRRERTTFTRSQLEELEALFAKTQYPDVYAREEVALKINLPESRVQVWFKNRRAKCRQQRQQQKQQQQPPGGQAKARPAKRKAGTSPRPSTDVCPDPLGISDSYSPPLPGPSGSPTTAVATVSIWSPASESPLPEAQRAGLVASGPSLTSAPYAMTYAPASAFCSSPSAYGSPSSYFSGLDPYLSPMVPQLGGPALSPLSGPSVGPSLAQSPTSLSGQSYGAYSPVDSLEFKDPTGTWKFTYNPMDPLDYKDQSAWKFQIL
# How it was run: as §1
# [10] = target: ETV1 (Homo sapiens, UniProt P50549 1-477); conditions: protein: recombinant; tags: N-terminal GST; dsDNA, one strand shown
# Chain of ETV1 (P50549 whole entry): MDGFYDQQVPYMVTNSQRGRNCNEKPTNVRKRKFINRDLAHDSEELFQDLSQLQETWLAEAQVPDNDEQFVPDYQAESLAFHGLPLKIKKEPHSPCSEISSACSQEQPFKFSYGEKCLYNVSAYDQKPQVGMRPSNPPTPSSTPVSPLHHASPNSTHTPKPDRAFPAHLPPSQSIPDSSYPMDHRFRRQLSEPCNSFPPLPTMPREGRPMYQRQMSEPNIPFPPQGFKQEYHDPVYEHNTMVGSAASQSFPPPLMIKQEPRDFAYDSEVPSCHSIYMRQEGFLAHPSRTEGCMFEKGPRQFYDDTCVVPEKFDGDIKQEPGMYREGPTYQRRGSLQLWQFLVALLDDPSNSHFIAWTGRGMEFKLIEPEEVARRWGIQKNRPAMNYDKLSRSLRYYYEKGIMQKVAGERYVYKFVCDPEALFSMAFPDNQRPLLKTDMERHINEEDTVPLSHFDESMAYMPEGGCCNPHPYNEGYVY
# How it was run: as §1
# [11] = target: T6, ERF (Homo sapiens, UniProt P50548 1-548); conditions: protein: recombinant; tags: N-terminal GST; dsDNA, one strand shown
# T6 sequence: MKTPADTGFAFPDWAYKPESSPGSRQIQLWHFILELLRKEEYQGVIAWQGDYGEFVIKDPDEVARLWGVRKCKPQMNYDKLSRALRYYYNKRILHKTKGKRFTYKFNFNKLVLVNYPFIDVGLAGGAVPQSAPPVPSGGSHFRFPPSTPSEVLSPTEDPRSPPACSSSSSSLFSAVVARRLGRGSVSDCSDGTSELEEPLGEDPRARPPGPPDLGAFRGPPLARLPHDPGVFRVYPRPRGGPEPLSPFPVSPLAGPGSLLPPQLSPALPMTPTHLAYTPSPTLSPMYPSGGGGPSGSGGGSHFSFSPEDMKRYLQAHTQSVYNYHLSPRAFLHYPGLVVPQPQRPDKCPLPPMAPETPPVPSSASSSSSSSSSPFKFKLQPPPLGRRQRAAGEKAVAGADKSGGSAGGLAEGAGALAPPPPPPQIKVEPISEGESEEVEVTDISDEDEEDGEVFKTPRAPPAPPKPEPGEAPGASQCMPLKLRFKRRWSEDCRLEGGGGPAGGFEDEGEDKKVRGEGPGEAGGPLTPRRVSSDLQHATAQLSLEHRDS
# How it was run: as §1
# [12] = target: T7, ETV3L (Homo sapiens, UniProt Q6ZN32 1-361); conditions: protein: recombinant; tags: N-terminal GST; dsDNA, one strand shown
# T7 sequence: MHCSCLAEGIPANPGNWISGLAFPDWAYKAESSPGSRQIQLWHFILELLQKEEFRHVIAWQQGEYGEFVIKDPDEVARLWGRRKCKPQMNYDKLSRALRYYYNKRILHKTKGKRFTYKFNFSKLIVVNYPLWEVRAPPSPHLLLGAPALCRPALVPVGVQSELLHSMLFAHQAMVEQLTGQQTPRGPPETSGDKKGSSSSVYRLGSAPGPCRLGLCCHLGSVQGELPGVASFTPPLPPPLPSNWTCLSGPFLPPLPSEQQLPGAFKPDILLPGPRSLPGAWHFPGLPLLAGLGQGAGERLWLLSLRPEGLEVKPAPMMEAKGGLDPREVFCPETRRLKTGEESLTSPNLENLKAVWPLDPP
# How it was run: as §1
# [13] = target: T8, ETS2 (Homo sapiens, UniProt P15036 1-469); conditions: protein: recombinant; tags: N-terminal GST; dsDNA, one strand shown
# T8 sequence: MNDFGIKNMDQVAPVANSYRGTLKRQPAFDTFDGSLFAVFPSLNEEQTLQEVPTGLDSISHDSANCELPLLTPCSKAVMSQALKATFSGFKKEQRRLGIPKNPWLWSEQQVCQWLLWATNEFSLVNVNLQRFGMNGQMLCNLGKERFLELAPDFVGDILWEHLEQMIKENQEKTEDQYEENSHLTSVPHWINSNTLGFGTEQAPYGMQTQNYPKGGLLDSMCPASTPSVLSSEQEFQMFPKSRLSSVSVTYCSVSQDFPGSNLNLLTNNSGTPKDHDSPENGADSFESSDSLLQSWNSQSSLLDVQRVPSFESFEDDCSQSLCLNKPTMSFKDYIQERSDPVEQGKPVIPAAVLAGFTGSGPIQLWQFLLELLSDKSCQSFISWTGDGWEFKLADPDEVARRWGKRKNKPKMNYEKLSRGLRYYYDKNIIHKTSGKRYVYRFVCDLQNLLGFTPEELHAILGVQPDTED
# How it was run: as §1
# [14] = target: T9, SPDEF (Homo sapiens, UniProt O95238 1-335); conditions: protein: recombinant; tags: N-terminal GST; dsDNA, one strand shown
# T9 sequence: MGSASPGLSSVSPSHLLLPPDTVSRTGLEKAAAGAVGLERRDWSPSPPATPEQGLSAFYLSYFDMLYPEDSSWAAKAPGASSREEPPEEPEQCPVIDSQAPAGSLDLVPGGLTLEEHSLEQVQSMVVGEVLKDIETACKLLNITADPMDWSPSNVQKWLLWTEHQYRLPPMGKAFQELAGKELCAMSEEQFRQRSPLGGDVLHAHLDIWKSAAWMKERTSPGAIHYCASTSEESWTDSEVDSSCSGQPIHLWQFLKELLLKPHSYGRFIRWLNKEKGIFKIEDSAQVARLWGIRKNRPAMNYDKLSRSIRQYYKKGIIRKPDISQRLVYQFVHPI
# How it was run: as §1
# [15] = target: T10, ETV7 (Homo sapiens, UniProt Q9Y603 1-341); conditions: protein: recombinant; tags: N-terminal GST; dsDNA, one strand shown
# T10 sequence: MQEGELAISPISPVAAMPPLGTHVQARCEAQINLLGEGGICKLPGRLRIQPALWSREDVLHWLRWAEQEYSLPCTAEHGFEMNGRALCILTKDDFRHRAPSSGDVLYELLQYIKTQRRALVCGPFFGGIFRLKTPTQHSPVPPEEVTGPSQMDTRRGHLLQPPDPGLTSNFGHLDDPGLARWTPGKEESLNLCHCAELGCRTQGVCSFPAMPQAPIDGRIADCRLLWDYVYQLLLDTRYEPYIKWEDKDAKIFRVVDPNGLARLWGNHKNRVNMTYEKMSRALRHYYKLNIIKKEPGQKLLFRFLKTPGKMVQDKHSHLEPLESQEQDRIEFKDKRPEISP
# How it was run: as §1
# [16] = target: T11, ELF5 (Homo sapiens, UniProt Q9UKW6-2 1-255); conditions: protein: recombinant; tags: N-terminal GST; dsDNA, one strand shown
# T11 sequence: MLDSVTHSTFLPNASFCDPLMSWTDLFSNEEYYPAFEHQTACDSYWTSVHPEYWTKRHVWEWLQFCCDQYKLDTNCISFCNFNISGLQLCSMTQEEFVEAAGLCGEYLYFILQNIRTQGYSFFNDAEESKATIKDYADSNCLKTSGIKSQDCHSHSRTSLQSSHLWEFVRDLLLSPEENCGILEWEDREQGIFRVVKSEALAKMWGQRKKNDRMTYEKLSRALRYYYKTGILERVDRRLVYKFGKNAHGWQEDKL
# How it was run: as §1
# [17] = target: T12, ETV3 (Homo sapiens, UniProt P41162-2 1-143); conditions: protein: recombinant; tags: N-terminal GST; dsDNA, one strand shown
# T12 sequence: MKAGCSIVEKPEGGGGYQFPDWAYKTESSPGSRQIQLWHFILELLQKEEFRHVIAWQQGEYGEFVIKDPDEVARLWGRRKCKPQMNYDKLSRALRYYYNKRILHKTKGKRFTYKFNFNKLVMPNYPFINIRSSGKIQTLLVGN
# How it was run: as §1
# [18] = target: ETV6 (Homo sapiens, UniProt P41212 1-452); conditions: protein: recombinant; tags: N-terminal GST; dsDNA, one strand shown
# Chain of ETV6 (P41212 whole entry): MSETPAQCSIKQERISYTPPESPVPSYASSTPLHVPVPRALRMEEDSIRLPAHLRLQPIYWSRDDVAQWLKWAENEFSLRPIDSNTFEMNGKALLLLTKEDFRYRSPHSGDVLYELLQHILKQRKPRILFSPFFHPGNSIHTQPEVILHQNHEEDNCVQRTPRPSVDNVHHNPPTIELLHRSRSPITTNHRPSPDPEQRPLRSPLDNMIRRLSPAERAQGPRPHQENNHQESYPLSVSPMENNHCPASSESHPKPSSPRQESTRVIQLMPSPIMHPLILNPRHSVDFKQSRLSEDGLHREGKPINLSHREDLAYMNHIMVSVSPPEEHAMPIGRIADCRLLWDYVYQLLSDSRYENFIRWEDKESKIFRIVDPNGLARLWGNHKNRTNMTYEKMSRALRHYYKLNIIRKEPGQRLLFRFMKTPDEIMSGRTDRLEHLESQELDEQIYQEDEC
# How it was run: as §1
sequence,measurement,setting,value
TGATGA,binding signal,[1],"1.25 fold enrichment (6-mer frequency, TF over GST control)"
same,binding signal,[2],"1.32 fold enrichment (6-mer frequency, TF over GST control)"
same,binding signal,[3],"1.16 fold enrichment (6-mer frequency, TF over GST control)"
same,binding signal,[4],"1.14 fold enrichment (6-mer frequency, TF over GST control)"
same,binding signal,[5],"1.44 fold enrichment (6-mer frequency, TF over GST control)"
same,binding signal,[6],"1.46 fold enrichment (6-mer frequency, TF over GST control)"
same,binding signal,[7],"1.33 fold enrichment (6-mer frequency, TF over GST control)"
same,binding signal,[8],"1.4 fold enrichment (6-mer frequency, TF over GST control)"
same,binding signal,[9],"1.24 fold enrichment (6-mer frequency, TF over GST control)"
same,binding signal,[10],"1.27 fold enrichment (6-mer frequency, TF over GST control)"
same,binding signal,[11],"1.25 fold enrichment (6-mer frequency, TF over GST control)"
same,binding signal,[12],"1.4 fold enrichment (6-mer frequency, TF over GST control)"
same,binding signal,[13],"1.28 fold enrichment (6-mer frequency, TF over GST control)"
same,binding signal,[14],"1.19 fold enrichment (6-mer frequency, TF over GST control)"
same,binding signal,[15],"1.26 fold enrichment (6-mer frequency, TF over GST control)"
same,binding signal,[16],"1.21 fold enrichment (6-mer frequency, TF over GST control)"
same,binding signal,[17],"1.33 fold enrichment (6-mer frequency, TF over GST control)"
same,binding signal,[18],"1.34 fold enrichment (6-mer frequency, TF over GST control)"
